Measurements from PubChem BioAssay (NCI).
About 83,000 compounds went through this panel and 20% of them were active in at least one assay; those are over-represented in the sample as a whole.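 Treatment: one concentration, 48 hours, 96-well format. Scoring: percent growth, with anything below 10 considered active.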 Values without a mark were called inactive. The source made the active and inactive calls.

Tests used:
Assay in all cases: NCI-60 one-dose screen, 48 h (100 = growth as untreated, 0 = no growth, -100 = all killed)
Conditions in all cases: 10 µM unless noted
T-47D breast = tested on: T-47D breast
BT-549 breast = tested on: BT-549 breast
MDA-MB-435 melanoma = tested on: MDA-MB-435 melanoma
SW-620 colon = tested on: SW-620 colon
MCF7 breast = tested on: MCF7 breast
HCT-116 colon = tested on: HCT-116 colon
HCC-2998 colon = tested on: HCC-2998 colon
KM12 colon = tested on: KM12 colon

SMILES	growth (T-47D breast)	growth (BT-549 breast)	growth (MDA-MB-435 melanoma)	growth (SW-620 colon)	growth (MCF7 breast)	growth (HCT-116 colon)	growth (HCC-2998 colon)	growth (KM12 colon)
CC(=O)OC1CC2C3CCC4C[C@@H](NC(=O)C=C(C)C)CC[C@]4(C)C3CC[C@]2(C)[C@H]1C(C)N(C)C (stereo partly specified)	-22.3% (active)	22.5%	-45.4% (active)	-72.5% (active)	1.95% (active)	-70.4% (active)	-51.9% (active)	1.6% (active)
COc1ccc(CN2C(=O)/C(=C\C(=O)c3ccc(OCCN4CCCCC4)cc3)c3ccccc32)cc1	15.5%	81.5%	95%	-39.9% (active)	20.3%	4.2% (active)	94.9%	89%
COc1cc([C@@H]2c3cc4c(cc3[C@H](O)[C@H]3COC[C@@H]23)OCO4)cc(OC)c1OC	83.7%	90.6%	-12.4% (active)	54.4%	30.9%	66.7%	85.5%	49.5%
O=C1Nc2ccccc2/C1=C/c1cn(CC(O)Cn2cc(/C=C3\C(=O)Nc4ccccc43)c3ccccc32)c2ccccc12 (stereo unspecified)	-46.1% (active)	-55.3% (active)	-87.6% (active)	-60.4% (active)	-67.5% (active)	-64.2% (active)	-16.9% (active)	-80.9% (active)
COC(=O)[C@H](Cc1cn(C)cn1)NC(=O)[C@H](Cc1c[nH]c2ccccc12)NC(=O)Nc1cc(C(F)(F)F)cc(C(F)(F)F)c1	-72.2% [100 µM] (active)	-88.6% [100 µM] (active)	-88.5% [100 µM] (active)	-38.1% [100 µM] (active)	-58.6% [100 µM] (active)	-89.1% [100 µM] (active)	-96.8% [100 µM] (active)	-86.6% [100 µM] (active)
CC([C@H]1CCC2C3CCC4C[C@@H](N)CC[C@]4(C)C3CC[C@@]21C)N(C)C (stereo partly specified)	55.9%	80.1%	0% (active)	40.2%	48.7%	27.9%	80.1%	51.3%
CCOC(=O)c1c(C)oc2ncnc(Nc3ccc(NC(=O)Nc4ccc(CC)cc4)cc3)c12	78.3%	84.5%	102%	113%	94.9%	78.8%	114%	103%
CC1(c2ccc(Br)cc2)NC(=O)NC1=O (stereo unspecified)	82.2%	90.4%	113%	106%	101%	99.5%	106%	101%
COc1ccc(/C=C(/C(=O)N2CCN(c3ccc(C)cc3)CC2)c2cc(OC)c(OC)c(OC)c2)cc1N	97.2%	16.6%	-43.8% (active)	27.1%	12%	3.55% (active)	31.8%	3.83% (active)
CCOC(=O)c1c(C)oc2ncnc(Nc3ccc(NC(=O)Nc4cccc(Cl)c4)cc3)c12	1.99% (active)	61.6%	65.8%	88.7%	43.3%	50.8%	105%	61%
COc1ccc(/C=C2\CCCC3=C2N=C2SC=NN2C3c2ccc(OC)c(OC)c2)cc1OC (stereo unspecified)	52.5%	38.5%	18.2%	29.7%	22.6%	8.93% (active)	57.1%	28.2%
COc1cc(CNC(=O)CCCC/C=C/C(C)C)ccc1OCc1nnc(Nc2ccccc2F)o1	65%	76.9%	100%	98.9%	66.9%	53.5%	90.8%	78.8%
Cc1cc(CSc2ccc(Cl)cc2)ccc1N	84.1%	55.6%	104%	126%	112%	101%	97.7%	70.7%
NC(=O)CC(NC(=O)COc1ccc(Cl)cc1Cl)C(=O)O (stereo unspecified)	109%	108%	107%	105%	102%	101%	109%	104%
N=C(N)N=Nc1ccc(NN=C(N)N)cc1	97.3%	88.9%	109%	38.3%	90.9%	85.9%	86.6%	43.8%
CC(O)C(N)=O (stereo unspecified)	94.7%	102%	103%	105%	94.6%	94.2%	100%	103%

SMILES	growth (T-47D breast)	growth (BT-549 breast)	growth (MDA-MB-435 melanoma)	growth (SW-620 colon)	growth (MCF7 breast)	growth (HCT-116 colon)	growth (HCC-2998 colon)	growth (KM12 colon)
N#Cc1ccc(OCc2nc(N)nc(N)c2-c2ccc(Cl)c(Cl)c2)cc1	82.2%	34.2%	15.9%	21.8%	15.2%	11.9%	40.4%	43.2%
COc1cc(N2C(=O)C=CC2=O)ccc1N1C(=O)C=CC1=O	77.4%	95.3%	109%	85.4%	98.8%	107%	114%	109%
CC(=O)OCC(=O)[C@@]1(O)[C@H](C)C[C@H]2[C@@H]3C=C(C)C4=Cc5c(cnn5-c5ccc(F)cc5)C[C@]4(C)[C@H]3[C@@H](O)C[C@@]21C	42.9%	54.8%	23.3%	-70.3% (active)	18.9%	15.7%	-35.3% (active)	-46.7% (active)
O=C(O)CC1Cc2ccccc2C1C(=O)O (stereo unspecified)	101%	89.7%	108%	98.4%	105%	93.5%	104%	96.7%
CCOC(=O)C1=C(C(F)(F)F)NC(=S)NC1CN1C(=O)c2ccccc2C1=O (stereo unspecified)	107%	118%	118%	93.1%	88.4%	103%	63.3%	111%
CC(=O)/C(=C/c1ccc(-c2ccccc2)cc1)C(=O)c1ccccc1	48.6%	89.5%	80.9%	85.5%	39.6%	57.6%	98.9%	80.5%
CCC(C)(C)c1ccc(OCCCCCCN2CCNCC2)cc1	40%	89.1%	25.9%	-10.4% (active)	4.81% (active)	6.39% (active)	-13.5% (active)	25.2%
CCCCCCCCc1ccc(OCCOCC[N+](C)(C)CC)cc1 (tested in a mixture with another compound)	23.5%	45.3%	15.3%	46.4%	20.3%	54.2%	34.6%	18%
COc1ccc(CN2C(=O)/C(=C\C(=O)c3ccc(OCCN4CCCC4)cc3)c3ccccc32)cc1	57.8%	92.5%	90.2%	3.07% (active)	32.4%	18.5%	101%	85.4%
C=CCNC(=S)NNc1ccc([N+](=O)[O-])cn1	113%	100%	95.7%	92%	88.4%	97.6%	96.3%	99.4%
O=C(NCCO)C(F)(F)F	95.8%	106%	108%	105%	95.6%	108%	97%	107%
COc1ccc2oc(=O)cc(CN3C(=O)S/C(=C\c4ccc(Cl)cc4)C3=O)c2c1	86.6%	91.5%	105%	108%	86.9%	84.8%	104%	96.1%
O=C(CCCC(=O)Nc1ccc(Cn2nnc3cc(Cl)c(Cl)cc32)cc1)Nc1ccc(CN2N=NC3C=C(Cl)C(Cl)=CC32)cc1 (stereo unspecified)	49%	71.5%	87.8%	85.8%	66.6%	75.1%	90.2%	79.9%
CCCCCCCCCCC1OC(C)CC(C)O1 (stereo unspecified)	88.7%	101%	107%	103%	98.6%	97.3%	101%	103%
CCOC(=O)c1csc(-c2ccc(COC(=O)c3ccccc3)o2)n1	102%	116%	101%	112%	92.9%	99.8%	105%	112%
CC(O)CN(CCO)CCN(CCO)CC(C)O (stereo unspecified)	100%	105%	106%	105%	94.5%	104%	109%	108%
